Assay outcomes: PubChem, National Center for Advancing Translational Sciences (NCATS)
FMDV inh: blocks foot and mouth disease virus. 410,000 tested, 1.2% active. FMDV antiviral cell-based qHTS. AID 1159524. Potency, µM (doses to about 57.9 µM), for the others: top-dose activity change, negative = inhibition, hits mostly inhibitors; calls by dose curve; tested in HEK293T cells; further: read-out not given here; potency means the concentration at half of the fitted maximal effect; on the % scale 0 is the no-effect control and ±100 the full control effect; nearly all actives have a fitted effect of over 45% in size
HCMV inh: inhibitors of human cytomegalovirus; HFF cells, HCMV-luciferase reporter, 72 h; hits give low values; activity change, negative = inhibition, % at 57.5 µM; 410,000 tested, 4.5% active; in the data active means activity change below about -60%; inconclusive means no clear call, values can overlap the other calls; inactive means above about -39%; further: on the % scale 0 is the no-effect control and ±100 the full control effect
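HFF cells seeded 16 h at 37C, treated with compounds, infected with luciferase-reporter HCMV at MOI 1 PFU/cell; luciferase read at 72 h post infection, normalized to buffer-only and Salinomycin controls.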
Marburg entry inh: inhibitors of Marburg virus binding or cell entry | Potency, µM (highest dose often 37.8 µM), without a hit: top-dose activity change, negative = inhibition, usual class: inhibitors | Marburg virus pseudotyped entry inhibition, cell reporter | 300,000 tested, 1.8% active | AID 540276; calls by dose curve; tested in HEK293 cells; further: potency means the concentration at half of the fitted maximal effect; on the % scale 0 is the no-effect control and ±100 the full control effect
SARS PLpro yeast: SARS-CoV PLP inhibition in yeast | S. cerevisiae expressing SARS-CoV PLpro, growth rescue | Potency, µM (top dose mostly 32.9 µM), for the others: at the top dose activity, positive = growth rescue, actives largely listed as activators | 330,000 tested, 0.19% active; calls by dose curve; further: potency means the concentration at half of the fitted maximal effect; 0% is about no effect; nearly all actives have a fitted effect of over 55% in size
Lassa entry inh: blocks Lassa virus binding to or entry into cells; Lassa virus pseudotype entry inhibition, cell reporter; Potency, µM (doses to about 37.9 µM), inactives show top-dose activity change, negative = inhibition, hits mostly inhibitors; 300,000 tested, 1.2% active; AID 540256; calls by dose curve; tested in HEK293 cells; further: potency means the concentration at half of the fitted maximal effect; on the % scale 0 is the no-effect control and ±100 the full control effect; nearly all actives have a fitted effect of over 50% in size
HCV inh: HCV inhibition; Huh7.5.1 HCVcc-Cre infection, luciferase reporter, 44 h; Potency, µM (top dose mostly 41.8 µM), for the others: top-dose activity change, negative = inhibition, actives largely listed as inhibitors; 340,000 tested, 3.4% active; active means well fitted inhibition curve with a large enough effect; inconclusive means small, poorly fitted or top-dose-only effect, or another doubt; inactive means no such curve, though single readings can be large or run the other way; further: potency means the concentration at half of the fitted maximal effect; on the % scale 0 is the no-effect control and ±100 the full control effect
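A cell-based infection assay in which seeded cells (1,000 per well) receive test compound after 4 h, are inoculated with HCVcc-Cre at approximately 0.5 moi, and are incubated 44 h before luminescence detection.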
* = called active by the depositor; ? = inconclusive; nt = no result shown; [ ] = dose if it differs, or a comment. Shown are actives, neighbours in structure and some others; about 8% of the full set was active somewhere.

SMILES | FMDV inh | HCMV inh | Marburg entry inh | SARS PLpro yeast | Lassa entry inh | HCV inh
COc1ccc(Br)cc1-c1nc(CCl)cs1 | -4% | ? | nt | -1% | nt | 10µM*
Cc1nn(C(C)(C)C)c(OC(=O)c2ccc3c(c2)OCO3)c1Sc1ccccc1 | ? | 114 | ? | -16% | ? | -20%
COc1ccc(-c2noc(N3CCC(C(=O)N(C)c4ccccc4C)CC3)n2)cc1 | 6% | ? | nt | 1% | nt | 11µM*
CCN(CC)CCNC(=O)c1ccc2c(c1)N(Cc1ccccc1)C(=O)c1ccccc1S2=O (stereo not drawn) | -20% | -70* | ? | nt | 6%[46.1 µM] | nt
CN(c1ccc(C(=O)Nc2cccc(O)c2)cc1)S(=O)(=O)c1ccccc1 | -23% | 1 | ? | -1% | -25% | ?
COc1cccc(-c2nc(-c3ccccn3)no2)c1 | 20µM* | -61* | 2.3µM* | ? | 1.5µM* | ?
COC(=O)Cc1ccc(NC(=O)c2ccc3c(c2)C(=O)N(CC2CCCO2)C3=O)cc1 (stereo not drawn) | 28µM* | -30 | 10% | -3% | 14% | -1%
Cc1ccc(-n2ncc(C(=O)Nc3cc(Cl)ccc3C)c2C2CCNCC2)cc1C | -22% | -91* | nt | 0% | nt | -11%
CCN(C(=O)CSc1nc2ccccc2nc1Cc1cccc(OC)c1)c1cccc(C)c1 | -24% | 13 | nt | nt | 7.1µM* | nt
CN(C)N=Nc1nc2c(c(=O)n(C)c(=O)n2C)n1CC1CO1 (stereo not drawn) | -23% | -77* | ? | -1% | ? | 4µM*
Oc1ccccc1CN1CCN(C(O)(c2ccccc2)c2ccccc2)CC1 | -28% | 52 | nt | ? | nt | ?
CSc1ccccc1OCc1cc(C(=O)N2CCN(c3ccccc3)CC2C)no1 (stereo not drawn) | 6% | 70 | -13% | 2% | ? | ?
CCOc1ccccc1OCCNC(C)Cc1ccc(OC)c(S(N)(=O)=O)c1 (stereo not drawn) | nt | 4 | nt | nt | nt | nt
COc1cccc2c1cc1c(=O)n(CC(=O)O)nc(C)n12 | -25% | 6 | 20%[46.1 µM] | nt | nt | nt
CC1(C)CC(NCc2ccncc2)CC(C)(C)N1 | 2% | -29 | 11%[46.1 µM] | 1% | 1% | 5%
CN(C)CC(=O)N1c2ccccc2Sc2ccc(Cl)cc21 | -11% | -64* | -18%[46.1 µM] | -1% | 1% | ?
CC(NC(=O)Cn1ccc2cc(S(=O)(=O)N3CCCCCC3)ccc21)c1ccccc1 (stereo not drawn) | -4% | -26 | nt | nt | -28%[46.1 µM] | nt
COc1ccccc1CNS(=O)(=O)c1ccc2c(c1)CC(C)N2C(=O)C1CCC1 (stereo not drawn) | ? | -61* | nt | -4% | -24%[46.1 µM] | ?
COc1cccc(Cc2nc3ccccc3nc2SCC(=O)N2CCCc3ccccc32)c1 | -14% | 18 | nt | nt | -8%[46.1 µM] | nt
O=C(NC1CCCCC1)N1CCC(c2nc(-c3ccc(S(=O)(=O)N4CCCC4)cc3)no2)CC1 | ? | -62* | -3% | 2% | 10µM* | ?
COCC(=O)N1[C@@H]2c3cccc(=O)n3C[C@@H]2[C@@H](CO)[C@@H]1C(=O)NCc1ccccc1F | nt | 0 | nt | nt | nt | nt
CC(NC(=O)Cc1ccc(-c2ccccc2)cc1)c1ccccc1 (stereo not drawn) | -13% | -28 | -3% | -6% | ? | 14µM*
Cc1nc2ccccc2c(=O)n1NC(=O)c1c(F)cccc1F | -18% | -69* | nt | 18% | nt | 2%
Cc1ccc(-c2nnc(-c3ccc(NC(=O)Cc4cccs4)cc3)o2)cc1 | 44% | -85* | ? | -2% | ? | ?
COc1ccc(CC(=O)Nc2cccc3ccccc23)cc1OC | ? | -85* | -26% | 0% | ? | ?
SMILES | FMDV inh | HCMV inh | Marburg entry inh | SARS PLpro yeast | Lassa entry inh | HCV inh
NCCCC(=O)N1c2ccccc2Sc2ccc(Cl)cc21 | -23% | 23 | ? | 0% | 0.71µM* | 5µM*
Cc1c(C(=O)N2CC[C@@H]3CCCC[C@H]3C2)sc2ncnc(NCCc3ccccn3)c12 | -19% | nt | nt | nt | nt | nt
COc1ccc(S(=O)(=O)Nc2ccc3c(c2)CCCN3S(=O)(=O)c2ccc(C)cc2)cc1F | -12% | -64* | nt | nt | ? | nt
O=C(CN(c1cccc(C(F)(F)F)c1)S(=O)(=O)c1ccc(Cl)c([N+](=O)[O-])c1)NCc1ccccc1 | -19% | 8 | 23µM* | -4% | ? | ?
COc1ccc(NC(=O)c2c(NCc3ccc(C)o3)sc3c2CCCCC3)c(OC)c1 | -2% | 9 | nt | nt | ? | nt
COC(=O)c1cc(=O)n(Cc2cccs2)c(=Nc2ccc(F)cc2)s1 | ? | -29 | nt | 0% | nt | ?
COc1ccc(-c2cn3c(n2)sc2cc(C(=O)NC(C)C45CC6CC(CC(C6)C4)C5)ccc23)cc1 (stereo not drawn) | 30% | nt | nt | nt | 24%[46.1 µM] | nt
CCOc1cc(/C=N\NC(=O)c2ccc(NC(=O)CC)cc2)ccc1OC(=O)c1ccccc1 | 17% | ? | ? | 3% | 23µM* | 11%
O=C(Cc1ccc(-c2ccccc2)cc1)NNC(=S)NCc1ccco1 | -14% | -21 | -30%[46.1 µM] | 1% | ? | 11µM*
S=C(Nc1cc(Cl)ccc1Oc1ccccc1)N1CCN(c2ccccn2)CC1 | -5% | -78* | ? | 1% | ? | 11µM*
COCCNC(=O)CSc1nc(-c2ccc(C)cc2)[nH]c1-c1ccc(OC)cc1 | -6% | -10 | -20%[46.1 µM] | nt | ? | nt
Cc1cccc(NC(=O)[C@H](C)NC(=O)[C@@H]2Cc3ccccc3CN2C(=O)OC(C)(C)C)c1 | 18% | -31 | nt | -1% | nt | -7%
COc1ccc(-c2csc3ncnc(Nc4ccccc4)c23)cc1 | ? | -15 | nt | nt | 25%[46.1 µM] | nt
Cc1cccc(OCC(=O)Nc2ccc(C(=O)NCc3cccnc3)cc2)c1 | nt | nt | nt | -3% | nt | nt
CCN(CC)S(=O)(=O)c1ccc2c(c1)c(=O)c(C(=O)NCc1ccccc1OC)cn2C | 0% | ? | 14%[46.1 µM] | nt | ? | nt
CNc1nc(-c2ccc(N(C)C)cc2)nc2ccccc12 | 20% | nt | nt | nt | nt | nt
CCOc1cc(N(CC)CC)ccc1/C=C(/C#N)c1nc2ccccc2[nH]1 | -24% | -24 | 13µM* | -5% | -15% | 2.5µM*
COCC1CCCN(Cc2ccc3c(c2)CN(C(=O)c2cnn(C(C)C)c2)CCO3)C1 (stereo not drawn) | -11% | nt | nt | nt | nt | nt
COc1ccccc1OCC(O)Cn1c(=N)n(CCN2CCCCC2)c2ccccc21 (stereo not drawn) | -28% | ? | ? | 11% | ? | 2.5µM*
C=CCn1c(SCc2ccc(C#N)cc2)nnc1-c1cccc(OC)c1 | 0% | -64* | -20%[46.1 µM] | 13% | -2% | -2%
NC(=O)CN1C[C@@H](O)CC1=O | nt | nt | 1% | nt | nt | nt
Cc1cc(S(=O)(=O)N(Cc2ccc(C(C)C)cc2)CC2CCCO2)ccc1-n1cnnn1 (stereo not drawn) | nt | -77* | ? | -13% | ? | ?
CN(C)S(=O)(=O)c1ccc(C(=O)N2CCN=C2SCc2cccnc2)cc1 | -20% | -15 | ? | 20µM* | ? | 4%
